Data reported in PubChem BioAssay (Tox21).
A number with no mark means an inactive call. Calls follow the shape of the dose curve; as a rule, active = well fitted activation curve with a large enough effect in the repeat runs; inconclusive = weak or mixed curves; inactive = flat fitted curve, though single readings scatter.

Experiment: A CellTox Green Cytotoxicity Assay to monitor cytotoxicity in HepG2 cells - 0 hour (AID 1224882); also: nearly all actives have a fitted effect of over 35% in size
Details: CellTox Green fluorescence; series mostly up to 76.8 µM; cytotoxicity: at the top concentration
Source text: National Center for Advancing Translational Sciences [NCATS]
NIH Chemical Genomics Center [NCGC]
U.S. Environmental Protection Agency [EPA]
National Institutes of Environmental Health Sciences [NIEHS]
National Toxicology Program [NTP]
Cell-based models are critical for drug discovery. Determining the natural cytotoxic effects resulting from test compounds is an essential research activity. A CellTox Green Cytotoxicity Assay to monitor cytotoxicity in real time of continues cell culture during 40 hours of the compound treatment was used to screen Tox21 10K library compounds in HepG2 cells. CellTox Green Cytotoxicity Assay is a nonlytic, homogeneous, biofluorescent method to measure cytotoxicity in cell culture after experimental manipulation. The assay system uses a proprietary asymmetric cyanine dye that is excluded from viable cells but preferentially stains the dead cell's DNA. […] Viable cells produce no appreciable increases in fluorescence. Therefore, the fluorescence signal produced by the binding interaction with dead cell DNA is proportional to cytotoxicity.
The mixture of HepG2 cell suspension and reagents were dispensed at 600cells/6 ul/well in 1536-well tissue culture treated black solid bottom plates using a Multidrop dispenser. After the assay plates were incubated at a 37 C/5% CO2 incubator for 5 hours, 23 nL of compounds dissolved in DMSO, positive and negative controls was transferred to the assay plate by a pintool work station. The plates were incubated at 37 C for 40 hours. The fluorescence intensity were measured at 0h, 8h, 16h, 24h, 32h and 40h time points using ViewLux plate reader during compound treatment.
% is scaled to controls: 0 for no effect and ±100 for the full control effect.

Compound | cytotoxicity
CCOCCn1c(C2CCN(CCc3ccc(C(C)(C)C(=O)O)cc3)CC2)nc2ccccc21 | -10.7% [at 35.3 µM]
O=C(C(=O)c1ccccc1)c1ccccc1 | -1.14%
Cc1nccn1-c1ccc(Sc2cccc(C3(C(N)=O)CCOCC3)c2)cc1 | 0.56%
Cn1c(=O)c2c(ncn2CC(=O)O)n(C)c1=O | -7.06% [at 35.3 µM]
CC(C)(C)CC(C)(C)c1ccc(OCCO)cc1 | -14.6%
C=CCCCCCCCCCCCCCCCC | -13.6% [at 6.97 µM]
CC(=O)CC(c1ccc([N+](=O)[O-])cc1)c1c(O)c2ccccc2oc1=O (stereo not given) | 0.0634% [at 35.3 µM]
NC(=O)N(O)[C@@H]1COc2cc(OCc3ccccc3)ccc21 | 1.7%
CCc1cccc(N(C)C(N)=Nc2cccc3ccccc23)c1 | 0.551% [at 35.3 µM]
Cc1nc2ccccc2s1 | 8.36%
CCC(C)(O)CCC=C(C)C (stereo not given) | -7.09%
Cc1ccc(S(=O)(=O)NC2CCCCC2)cc1 | -1.4%
CC(C)OCC1CO1 (stereo not given) | 0.273%
CC1(C)O[C@@H]2C[C@H]3[C@@H]4CCC5=CC(=O)C=C[C@]5(C)[C@H]4[C@@H](O)C[C@]3(C)[C@]2(C(=O)CO)O1 | 0.552% [at 35.3 µM]
Nc1nccs1 | -4.93%
CCCCCCCCCCCCCCCCBr | -3.37% [at 15.8 µM]
CC1(C)C2=CCCC(C)(C)[C@]23CC[C@H]1C3 | -6.81%
COC(=O)c1cc(S(N)(=O)=O)ccc1OC | 0.5% [at 35.3 µM]
COCCOC(=O)C1=C(C)NC(C)=C(C(=O)OC/C=C/c2ccccc2)C1c1cccc([N+](=O)[O-])c1 (stereo not given) | -0.512% [at 35.3 µM]
C[N+](C)(C)CCOC(N)=O | 1.57% [at 35.3 µM]

Compound | cytotoxicity
CN1Cc2cc(C(=O)N3CCC(C4CCNCC4)CC3)ccc2N[C@@H](CC(=O)O)C1=O | -0.724% [at 35.3 µM]
CC[C@@H]([C@H](C)O)n1ncn(-c2ccc(N3CCN(c4ccc(OC[C@@H]5CO[C@@](Cn6cncn6)(c6ccc(F)cc6F)C5)cc4)CC3)cc2)c1=O | 1.99% [at 35.3 µM]
COc1cc2c(N3CCN(C(=O)Nc4ccc(OC(C)C)cc4)CC3)ncnc2cc1OCCCN1CCCCC1 | -4% [at 35.3 µM]
COCC(O)CO (stereo not given) | -1.23%
OCCSc1ccccc1 | 12.6%
COc1cc2c(cc1OC)-c1cc(=Nc3c(C)cc(C)cc3C)n(C)c(=O)n1CC2 | -9.13% [at 35.3 µM]
CC(=N\O)/C(C)=N/O | 0.91%
CCCCN(CCCC)C(=S)SSC(=S)N(CCCC)CCCC | 13.2%
OCC1CC=CCC1 (stereo not given) | 0.0124%
O=C(CCCCCCCCC#CI)Oc1ccccc1 | 4.95% [at 35.3 µM]
O=C(Nc1ccc([N+](=O)[O-])cc1)Nc1ccc([N+](=O)[O-])cc1 | -9.9% [at 35.3 µM]
C[Si]1(C)O[Si](C)(C)O[Si](C)(C)O1 | -6.68%
CC1=C(C=O)C(C)(C)CCC1 | -2.63%
O=[N+]([O-])c1cccc(S(=O)(=O)NCCNS(=O)(=O)c2cccc([N+](=O)[O-])c2)c1 | -0.376% [at 35.3 µM]
Oc1cc(O)c(Cl)cc1Cl | -1.15%
O=C(CCCN1CCC(O)(c2ccc(Br)cc2)CC1)c1ccc(F)cc1 | -11.6% [at 35.3 µM]
CCCCC(CC)COC(=O)COc1ccc(Cl)cc1C (stereo not given) | 0.636%
Cc1cc(C(=C2C=CC(=Nc3ccc(S(=O)(=O)O)cc3S(=O)(=O)O)C=C2)c2ccc(Nc3ccc(S(=O)(=O)O)cc3)cc2)ccc1N | -9.91% [at 35.3 µM]
CCCCC(=O)O[C@]1(C(=O)CO)CC[C@H]2[C@@H]3CCC4=CC(=O)CC[C@]4(C)[C@H]3[C@@H](O)C[C@@]21C | -0.962% [at 35.3 µM]
Cc1cc(S(=O)(=O)O)ccc1N=Nc1c(O)ccc2ccccc12 | -26.8%
